Results as given in ChEMBL document CHEMBL1961873, “Compounds: GSK PKIS; Assays: Nanosyn kinase panel” (2012).

Molecular target: RAF proto-oncogene serine/threonine-protein kinase (Homo sapiens) (UniProt P04049)
Details: at 0.1 µM
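Also: values are mean CRAF kinase inhibition from profiling of the GSK Published Kinase Inhibitor Set.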

Sequence of RAF proto-oncogene serine/threonine-protein kinase (Homo sapiens) (P04049 whole entry): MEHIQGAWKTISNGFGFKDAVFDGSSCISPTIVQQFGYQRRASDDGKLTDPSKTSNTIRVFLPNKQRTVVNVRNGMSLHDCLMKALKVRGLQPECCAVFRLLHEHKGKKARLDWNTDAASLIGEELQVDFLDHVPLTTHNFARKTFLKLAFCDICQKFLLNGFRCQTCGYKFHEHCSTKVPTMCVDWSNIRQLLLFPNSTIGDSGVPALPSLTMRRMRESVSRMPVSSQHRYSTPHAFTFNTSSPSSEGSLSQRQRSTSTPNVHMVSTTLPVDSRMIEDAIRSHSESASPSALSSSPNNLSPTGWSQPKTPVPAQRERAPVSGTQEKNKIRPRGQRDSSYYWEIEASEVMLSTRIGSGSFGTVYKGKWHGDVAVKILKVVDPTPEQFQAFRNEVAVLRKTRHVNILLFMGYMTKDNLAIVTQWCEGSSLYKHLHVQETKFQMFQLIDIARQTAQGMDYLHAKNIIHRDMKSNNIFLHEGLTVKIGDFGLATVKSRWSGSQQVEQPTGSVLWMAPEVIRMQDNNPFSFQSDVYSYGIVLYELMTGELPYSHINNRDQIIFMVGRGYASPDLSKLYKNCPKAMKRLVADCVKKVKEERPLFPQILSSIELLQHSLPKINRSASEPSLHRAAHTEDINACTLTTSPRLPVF

Row | SMILES | inhibition
1 | CC(C)(CO)CNC(=O)c1ccc2c(c1)/C(=N/Nc1ccc(S(N)(=O)=O)cc1)C(=O)N2 | -0.32%
2 | COc1ccc2[nH]c3c4[nH]c5ccc(OC)cc5c4c4c(c3c2c1)C(=O)NC4=O | -1.72%
3 | COc1ccc(-c2nn3ncccc3c2-c2ccnc(Nc3ccc4c(c3)OCCO4)n2)cc1 | -0.5%
4 | NS(=O)(=O)c1ccc(N/N=C2\C(=O)Nc3ccc4ncccc4c32)cc1 | -0.71%
5 | CCc1nn2ncccc2c1-c1ccnc(NC2CC2)n1 | 0.39%
6 | CCNC(=O)O[C@H]1CN[C@H](C#Cc2cc3ncnc(Nc4ccc(OCc5cccc(F)c5)c(Cl)c4)c3s2)C1 | -0.64%
7 | O=C(Nc1n[nH]c2cc(-c3ccc(F)cc3)ccc12)C1CC1 | 1.6%
8 | CN1CCC(n2cnc(-c3ccc(F)cc3)c2-c2ccnc(Nc3ccccc3)n2)CC1 | -3.04%
9 | COc1cc(N2CCN(C(C)C)CC2)ccc1Nc1nc(Nc2ccc(F)cc2C(N)=O)c2cc[nH]c2n1 | 0.33%
10 | CCn1cc(-c2ccnc3[nH]ccc23)c(-c2cccc(NC(=O)Nc3ccc(OCc4ccccc4)cc3)c2)n1 | 4.65%
11 | CC(=O)NCc1cccc(C#Cc2cncnc2Nc2ccc(OCc3cccc(F)c3)c(Cl)c2)c1 | 4.54%
12 | CCCN1CCC(c2ccc(Nc3nc(Nc4cc(F)ccc4C(N)=O)c4cc[nH]c4n3)c(OC)c2)CC1 | 7.25%
13 | CN1CCC(n2cnc(-c3ccc(F)cc3)c2-c2ccnc(N)n2)CC1 | -0.57%
14 | CC1=C(C(=O)Nc2cc(Cl)c3[nH]ncc3c2)C(c2ccc(C(F)(F)F)cc2)CC(=O)N1 (configuration not stated) | 0.78%
15 | Fc1ccc(-c2nn3ncccc3c2-c2ccnc(Nc3ccc4c(c3)OCCO4)n2)cc1 | 0.23%
16 | Cc1cccc2c1NC(=O)/C2=N\Nc1ccc(S(N)(=O)=O)cc1 | -3.52%
17 | Nc1nc(-c2ccc(F)cc2)c(-c2ccc3ncccc3n2)s1 | 0.53%
